Experimental data: the OligoGym collection

target: SLC34A1; assay: pooled miR-30 sensor sort-seq; sequence = guide strand; settings: shRNA
Note: reference of the scale not given here.

| Sequence | sensor-assay potency score (higher = more potent) |
| --- | --- |
| TCTGTGATGATCTTGAGCAGGT | 0.374 |
| TTGACTAGGAGGATGAGGCAGG | 0.548 |
| TGGACCACGAAGGTCATGCTGG | -0.818 |
| TTCAGGGAGTGCATCCAGCGAG | -0.619 |
| TTGGAACCCAGTGTGAGCGGGT | 0.313 |
| TAGAGGACGGCAAACCAGCGGT | -0.623 |
| TTAAAGCAGTCATGCACCGTGG | -0.651 |
| TAGTCATGTGTACACGTGCAGA | -1.32 |

target: SLC35D2; assay: as above; settings: shRNA

| Sequence | sensor-assay potency score (higher = more potent) |
| --- | --- |
| TATAGTATCATTATGGTGGCTG | 0.443 |
| TACATTTCTTGAGACTGCCATT | -1.38 |
| TTTCTTATCAAAATCAGGGAAG | -0.741 |
| TAGGATAAACACAACATTCTTC | 0.0517 |
| TTACTTGTGCTTGATAATCCAC | -0.229 |
| TAGACTAAAGACATGTCTGTTT | -0.123 |
| TTGTGCTTGATAATCCACTTAT | -0.388 |
| TTAGCTTGGACACATATAGTAT | -0.569 |
| TTAACTAATTTTATTAGACTAA | -1.13 |
| TAGCTGCACAGAACCGTGGAGT | -0.729 |
| TAATAGCTGCACAGAACCGTGG | -0.868 |
| TAAACTGAAACAACTGGCCCTT | 0.105 |

target: SLC38A11; assay: as above; settings: shRNA

| Sequence | sensor-assay potency score (higher = more potent) |
| --- | --- |
| TCAAGTATCCACATGTAGCAAA | -0.803 |
| TAAACCTGTAGAGATGAGGGAG | 0.481 |
| TTGTGTTGTCTGCTGAACATGA | -0.294 |
| TAATTTTCAAATAAGTCCCCTT | 0.231 |
| TTGAGTTCTAGAACTATCCCGA | 0.433 |
| TTTTATTGACCAAAGACTGGTA | -0.145 |
| TTGAGTATTTGTAATAGCCATG | -1.21 |
| TTCTAGAGAACTGTAAACTAAG | -0.917 |
| TTAAAGTAGAAAGTTGTGTTGT | 0.823 |
| TCTGCTGAACATGAGACTCTGA | 0.182 |
| TTTATCAATAAAACAAGGGAAA | -1.2 |
| TACAACAATGTGGAAAACCGAT | -0.853 |

target: SLC39A12; assay: as above; settings: shRNA

| Sequence | sensor-assay potency score (higher = more potent) |
| --- | --- |
| TGACACAAGATAGCAATCGTAG | -0.876 |
| TTTTTGATACAAGTACTTCTGG | 0.0669 |
| TTTATTACTCATGTTGAGCTTT | -0.0356 |
| TTGCTTGTCACTTAACTTGCTT | -0.0821 |
| TATTCTGTAAAGTAGTCTGGGG | -0.404 |
| TGAAGAACAGATCTCTTCCTGA | 0.419 |
| TAGAAATATCTCCACCAGCTGC | -1.07 |
| TTGTCCCAGACAAACACCCTGG | -0.6 |
